Rows were chosen to be rich in hits. Some 7.3% of all compounds tested hit in one or more screens of this group.
ELG1 genotox = induces genotoxicity in HEK293T cells with luciferase-tagged ELG1; actives 1.3% (n = 330,000); AID 504466; Potency, µM (series often up to 46 µM), inactives show at the top dose activity change, positive = activation, usual class: activators; HEK293T ELG1-luciferase reporter, luminescence, 16 h; further: % of control where 0% means no effect; nearly all actives have a fitted effect of over 60% in size
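ELG1-luciferase HEK293T cells, 2,000/well; compound pinned in; 16 hr, 37 °C, 5% CO2; ONE-Glo, 30 min RT; luminescence on CCD imager.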
FLuc modulator = counter-screen for miR-21 project: firefly luciferase inhibitors or activators; purified FLuc, Km substrates, luminescence inhibition; Potency, µM (series often up to 57.5 µM), without a hit: at the top dose activity change, negative = inhibition, usual class: inhibitors; actives 6.9% (n = 360,000); AID 588342;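 further: plate controls were vehicle for no effect and reference inhibitor for full effect; nearly all actives have a fitted effect of over 55% in size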
Target sequence (P08659 whole entry, looked up): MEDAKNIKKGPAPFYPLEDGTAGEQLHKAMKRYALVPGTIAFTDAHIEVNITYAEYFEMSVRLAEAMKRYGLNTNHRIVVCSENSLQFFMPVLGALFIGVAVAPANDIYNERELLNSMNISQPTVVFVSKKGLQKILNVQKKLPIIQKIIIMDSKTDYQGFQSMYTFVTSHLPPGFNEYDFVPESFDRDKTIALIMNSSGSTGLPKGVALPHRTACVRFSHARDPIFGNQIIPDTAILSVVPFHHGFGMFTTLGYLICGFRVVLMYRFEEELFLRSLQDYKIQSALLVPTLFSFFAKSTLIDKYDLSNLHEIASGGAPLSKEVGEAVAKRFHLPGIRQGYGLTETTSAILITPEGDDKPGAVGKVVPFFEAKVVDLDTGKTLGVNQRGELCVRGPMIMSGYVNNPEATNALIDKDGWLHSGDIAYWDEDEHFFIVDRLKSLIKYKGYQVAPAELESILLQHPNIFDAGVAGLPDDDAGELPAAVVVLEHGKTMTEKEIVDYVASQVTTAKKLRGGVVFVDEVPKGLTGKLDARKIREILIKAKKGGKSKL
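Purified P. pyralis luciferase (10nM final) with 10uM D-luciferin and 10uM ATP (Km levels) in 50mM Tris acetate pH 7.5, 10mM Mg acetate, 0.01% Tween-20, 0.05% BSA; qHTS 6-point titration, ~60 µM downward; luminescence read.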
NPC1 prom act = activates the NPC1 promoter; Huh7 NPC1 promoter luciferase reporter, 24 h; Potency, µM (titrated, usually from 9.22 µM), inactives show top-dose activation, hits mostly activators; actives 2.4% (n = 320,000); AID 485313; further: % of control where 0% means no effect; nearly all actives have a fitted effect of over 60% in size
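Luminescence read-out of NPC1 promoter-driven luciferase in stably transfected Huh7 cells; compounds delivered in DMSO and left 24 h at 37C, 5% CO2, qHTS titration format.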
Rab9 prom act = activators of Rab9 promoter; Huh7 Rab9 promoter-luciferase reporter, luminescence, 24 h; Potency, µM (highest dose often 9.22 µM), for inactives: at the top dose activation, negative = inhibition, most hits filed as activators; actives 2.8% (n = 320,000); AID 485297; further: % of control where 0% means no effect; nearly all actives have a fitted effect of over 60% in size
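Using Huh7 cells stably transfected with Rab9 promoter–luciferase, compounds were incubated 24 h at 37 °C, 5% CO2; luciferase luminescence was read 10 min after reagent addition.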
SMN2 splice enh = enhancers of SMN2 splice variant expression; HEK293 SMN2-luciferase splicing reporter, luminescence, 30-36 h; Potency, µM (series often up to 46.1 µM), without a hit: at the highest dose activity change, positive = activation, most hits filed as activators; actives 2.8% (n = 210,000); AID 1458; further: % of control where 0% means no effect; nearly all actives have a fitted effect of over 55% in size
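HEK293 cells carry an SMN2 […]–luciferase reporter in which exon 7 inclusion puts luciferase in frame. Cells were plated 10-12 h before compound addition, then incubated 30-36 h at 37C. ONE-Glo luminescence was read; sodium butyrate at 4.5 mM final served as control.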
KinaseGlo FLuc = blocks Kinase-Glo luciferase, a counter-screen artifact. actives 0.28% (n = 200,000). Q27757. Potency, µM (titrated, usually from 38.3 µM), for inactives: at the top dose activity change, negative = inhibition, most hits filed as inhibitors. Kinase-Glo luciferase, ATP luminescence, 8 min; further: on the % scale 0 is the no-effect control and ±100 the full control effect; nearly all actives have a fitted effect of over 60% in size
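Compound is pinned into ATP-containing buffer (10 uM ATP, imidazole pH 7.2, 7 mM MgCl2). Kinase-Glo luciferase reagent is then added. Light output is recorded following an 8-min room-temperature incubation.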
The depositor's hits bear a star; u = inconclusive; x = not tested or not shown; [ ] = another dose, or the depositor's remark. The call rests on the fitted dose curve; in most records, active means well fitted curve in the direction sought with a large enough effect; inconclusive means small, poorly fitted or top-dose-only effect, or another doubt; inactive means no such curve, though single readings can be large; an effect the other way counts as inactive or inconclusive. Potency means the concentration at half of the fitted maximal effect.

SMILES	ELG1 genotox	FLuc modulator	NPC1 prom act	Rab9 prom act	SMN2 splice enh	KinaseGlo FLuc
Cc1ccc(CNC(=O)CCCN2C(=O)CCn3nc(-c4cn(C)c5ccccc45)cc32)cc1	x	-3%	x	x	x	x
O=C1SC(c2ccccc2)=C/C1=C\N1CCCCC1	10%	19µM*	18%	20%	-8%	0%
CCOC(=O)c1cc2c(=O)n3ccccc3nc2n(CCCOC)c1=NC(=O)c1cc2ccccc2o1	x	-3%	x	x	-2%	x
O=C(NCc1cccc(F)c1)c1ccc(NC(=O)c2nsc3ccccc23)cc1	x	4.8µM*	x	x	x	x
CCOC(=O)c1c(N)sc2c1CCN(Cc1ccccc1)C2	x	x	x	x	x	-1%[39.9 µM]
Cc1c(C(=O)Nc2ccc(F)cc2F)oc2c1-c1nn(Cc3c(F)cccc3Cl)cc1CC2	x	-14%	x	x	x	x
CCn1cc(C(=O)NC2CCC(C)CC2)c(=O)c2cc(S(=O)(=O)N3CCCCC3)ccc21 (configuration not stated)	9%	21µM*	u	u	13µM*	-2%
CCc1ccc(CNC(=O)c2cnc3sc(N4CCOCC4)nn3c2=O)cc1	x	3%	x	x	x	x
O=C(N/N=C/c1cccc(O)c1)c1ccc2c(c1)OCCO2	u	1.7µM*	u	-1%	x	x
Cc1cc2ncn(/N=C/c3ccc(-c4ccccc4)o3)c2cc1C	-4%	24µM*	-2%	8%	16%	-3%
Nc1c(-c2nc(-c3ccccc3)cs2)c2ccccn2c1C(=O)c1ccc2c(c1)OCO2	x	-9%	x	x	27%	x
COc1ccc2c(c1)CC/C(=C\c1ccc(OC)c(Cn3nc(C)cc3C)c1)C2=O	-21%	u	-4%	-4%	-15%	-1%
Cc1cc2c(cc1C)N(CC(=O)N1CCCC1)C(=O)CC(c1ccccc1)=N2	u	13µM*	3%	18%	26%	-6%
COc1ccccc1NC(=S)NNC(=O)c1nn(C)c(C)c1Br	7%	15µM*	14%	0%	22%	2%
Cc1ccc(Cn2c(=O)c3c(nc4n3CCN4c3cc(C)cc(C)c3)n(C)c2=O)cc1	x	-8%	x	x	x	x
O=S(=O)(Nc1cccc(-c2ccc(N3CCCCCC3)nn2)c1)c1ccc(F)cc1	u	5.4µM*	u	u	x	x
O=C(NCCCN1CCN(c2cccc(Cl)c2)CC1)c1ccc2nc(Cc3ccccc3)oc2c1	x	-1%	x	x	x	x
CCc1cc2c(SC(C)C(=O)NC3CCCC3)ncnc2s1 (configuration not stated)	-1%	x	x	x	x	x
CCc1nnc(NS(=O)(=O)c2ccc(NC(=O)c3ccc(S(=O)(=O)N(CC)CC)cc3)cc2)s1	-1%	4%	-2%	-5%	x	x
COCCn1c(C)cc(C(=O)COC(=O)c2cccc(O)c2)c1C	u	0.11µM*	u	u	x	x
NC[C@H]1O[C@H](n2cnc3c(N)ncnc32)C[C@@H]1O	x	x	x	x	-7%[9.22 µM]	4%[7.66 µM]
COc1ccc(-n2nc(C(=O)NCC(=O)N3CCC(C)CC3)c3ccccc3c2=O)cc1	5%	2.1µM*	u	u	x	x
COc1ccc(C(=O)Nc2ccc3ccccc3c2)cc1OC	u	9.5µM*	2.8µM*	u	x	x
Fc1cccc2sc(N3CCCCC3)nc12	13µM*	19µM*	u	u	u	-4%
Cc1ccccc1NC(=O)Cn1c(=O)n(CCC(=O)NCc2ccc3c(c2)OCO3)c(=O)c2sccc21	x	-7%	x	x	3%	x
SMILES	ELG1 genotox	FLuc modulator	NPC1 prom act	Rab9 prom act	SMN2 splice enh	KinaseGlo FLuc
CCc1ccc(NC(=O)N2CCOc3ccc(Cl)cc32)cc1	x	-17%	x	x	x	x
Cc1cc2nc(CSc3ccc(Cl)cc3)cc(=O)n2[nH]1	-6%	17µM*	-2%	-3%	12%	2%
CCCCC[C@H](O)/C=C/[C@@H]1[C@H](C/C=C\CCCC(=O)O)[C@@H](O)C[C@H]1O	x	x	x	x	17%	1%
COc1ccc(/C=N/S(=O)(=O)c2cccs2)cc1	-3%	-1%	0%	-2%	-12%	-6%
Cc1ccc(N=Cc2ccc(N(C)C)cc2)cc1C	-1%	0.95µM*	-3%	-2%	-6%	0%
C=CCOC(=O)N[C@H](/C(C(=O)OC)=C(\C)NCc1ccccc1)c1cccc(C(F)(F)F)c1	x	x	x	x	9%	1%
CCN1CCC(N(Cc2ccc3c(c2)OCO3)C(=O)Nc2cc(Cl)ccc2C(=O)OC)CC1	x	1%	x	x	x	x
Cc1ccc(S(=O)(=O)NC(=O)OC23COCN2COC3)cc1	x	x	x	x	-7%[9.22 µM]	-1%[7.66 µM]
Cc1cc(C)c(S(=O)(=O)NCC(c2cccs2)S(=O)(=O)c2ccccc2)c(C)c1 (configuration not stated)	x	4%	x	x	x	x
Cc1ccc(-n2nc(CO)c(C(=O)NCCCCc3ccccc3)n2)cc1C	x	u	x	x	9%	x
CCOC(=O)Cc1csc(NC(=O)Nc2cccc(Cl)c2)n1	0%	5.4µM*	0%	-3%	-40%	0%
Cc1nc(Nc2ccccc2)sc1C(=O)c1ccc(F)cc1	15%	19µM*	u	u	x	x
Cc1ccc(C(=O)Nc2cc3c(cc2C)n(C)c(=O)c(=O)n3C)cc1	x	-11%	x	x	x	x
Cc1ccccc1CNC(=O)c1ccc(NC(=O)c2nsc3ccccc23)cc1	x	6.7µM*	x	x	x	x
COc1ccc(CNc2nc3c(c(=O)n(C)c(=O)n3C)n2Cc2ccccc2Cl)cc1	x	1%	x	x	-3%	x
N#Cc1c(NC(=O)c2cccc(S(=O)(=O)Nc3ccc(C(=O)O)cc3)c2)sc2c1CCCC2	8%	19µM*	-1%	0%	x	x
Cc1noc(-c2ccc(N3CCC(C)CC3)c([N+](=O)[O-])c2)n1	x	8.5µM*	x	x	x	x
CC(=O)N1CCN(C(=O)c2cc3ccccc3o2)CC1	7%	1%	-3%	-2%	x	x
CCC(NC(=O)Nc1cc(OC)ccc1OC)c1c(-n2cccc2)sc2c1CCN(CC)C2 (configuration not stated)	x	-9%	x	x	x	x
Cc1ccc(-c2nn(-c3ccccc3)cc2C(=O)O)o1	6%	u	1%	19%	2%	-2%
O=C(N/N=C/c1cc(Cl)ccc1O)c1ccc(Br)cc1	14%	u	-16%	-32%	-99%	-2%
Cc1ccccc1NC(=O)Nc1csc2c1CCCC2	x	u	x	x	5%	x
Cc1nc(-c2ccc3c(c2)OCCO3)cs1	u	21µM*	2.8µM*	3.2µM*	u	-7%
COC(=O)Cc1ccc(NC(=S)N2CCN(C)CC2)cc1	11%	5.4µM*	10%	21%	u	-2%
O=C1c2ccccc2C(=O)C1(CO)c1ccccc1	-8%	15µM*	26%	u	166%	-12%
CCCCOC(=O)c1ccc(NC(=O)CC2NCCNC2=O)cc1 (configuration not stated)	x	-11%	x	x	11%	x
CCOC(=O)c1cc(OC(=O)c2cccc(Cl)c2)n(-c2ccccc2)n1	x	-16%	x	x	x	x
COc1ccccc1CNc1ccc(-c2nc(-c3cccnc3)no2)cc1[N+](=O)[O-]	x	-21%	x	x	x	x
O=C(NC1CC1)c1ccc(-c2nc3ccccc3s2)s1	0.26µM*	0.15µM*	0.4µM*	0.32µM*	0.5µM*	u
N=c1oc2cc(O)ccc2cc1C(=O)Nc1ccc(F)cc1	u	2.7µM*	u	3.5µM*	x	x

Compound activity from PubChem BioAssay.
